# Measured values reported in the supplement of paper PMC10037445.
# In all, about 2,900 compounds were measured (“NF-kB SEAP reporter activity, fold change vs agonist alone”: median about 0.99, highest 2% from about 2.6 on). The list comes from a sample in which the highest values are over-represented; it also holds similar structures and randomly drawn compounds.
# Legend:
# RAW-Dual [1] = assay: NF-kB SEAP reporter activity, fold change vs agonist alone; cytotoxicity flag (confluency mask): not cytotoxic; higher = enhanced NF-kB activity
# Method in brief: (§1)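 Cytotoxic wells were those whose IncuCyte confluency was below 70% of agonist controls in both mask sets. The cells were RAW-Dual macrophages at 50,000 cells/well in DMEM on 384-well plates, dosed with 50 nL of library stock by pin tool, stimulated with a PRR agonist 1 h later, and kept at 37 °C, 5% CO2 for 20 hours. IRF and NF-κB reporter activity, as fold change over agonist-alone wells, came from supernatant read by QuantiLuc luminescence and QuantiBlue absorbance, respectively.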
# RAW-Dual [2] = assay: NF-kB SEAP reporter activity, fold change vs agonist alone; higher = enhanced NF-kB activity; details: library stock concentration (final ~1000-fold dilution): 10 mM
# Method in brief: as §1
# RAW-Dual [3] = assay: NF-kB SEAP reporter activity, fold change vs agonist alone; cytotoxicity flag (confluency mask): cytotoxic (confluency <70% of control); higher = enhanced NF-kB activity
# Method in brief: as §1
# [4] = agonist: ODN 1826 (TLR9) 0.5 ug/mL
# [5] = agonist: Pam2CSK4 (TLR2/6) 0.1 ug/mL
# [6] = agonist: Pam3CSK4 (TLR2/1) 0.1 ug/mL
# [7] = cytotoxicity flag (confluency mask): not cytotoxic, agonist: Imiquimod (TLR7) […]
# [8] = cytotoxicity flag (confluency mask): not cytotoxic, agonist: MPLA (TLR4) […]
smiles,measurement,setting,value
Fc1ccc2[nH]ccc2c1-c1nc(N2CCOCC2)c2sc(CN3CCN(CC4CC4)CC3)cc2n1 (library stock concentration (final ~1000-fold dilution): 10 mM),NF-kB SEAP reporter activity,RAW-Dual [1]; agonist: LPS (TLR4) 0.1 ug/mL,2.9
same,NF-kB SEAP reporter activity,RAW-Dual [1]; [4],0.272
same,NF-kB SEAP reporter activity,RAW-Dual [1]; [5],1.03
same,NF-kB SEAP reporter activity,RAW-Dual [1]; [6],0.935
CS(=O)(=O)N1CCN(Cc2cc3nc(-c4cccc5[nH]ncc45)nc(N4CCOCC4)c3s2)CC1,NF-kB SEAP reporter activity,RAW-Dual [2]; [7],1.77
same,NF-kB SEAP reporter activity,RAW-Dual [2]; [8],1.75
CCOC(=O)NC1CCC2C(C1)CC1C(=O)OC(C)C1C2/C=C/c1ccc(-c2cccc(F)c2)cn1 (centres undefined),NF-kB SEAP reporter activity,RAW-Dual [2]; [7],0.145
same,NF-kB SEAP reporter activity,RAW-Dual [2]; [8],0.289
COc1cc2c(cc1OC)CC(=O)N(CCCN(C)CC1Cc3cc(OC)c(OC)cc31)CC2.Cl (centres undefined),NF-kB SEAP reporter activity,RAW-Dual [2]; [7],0.885
same,NF-kB SEAP reporter activity,RAW-Dual [2]; [8],0.951
Fc1ccc2[nH]ccc2c1-c1nc(N2CCOCC2)c2sc(CN3CCN(CC4CC4)CC3)cc2n1,NF-kB SEAP reporter activity,RAW-Dual [2]; [7],0.944
same,NF-kB SEAP reporter activity,RAW-Dual [2]; [8],1.25
CS(=O)(=O)N1CCN(Cc2cc3nc(-c4cccc5[nH]ncc45)nc(N4CCOCC4)c3s2)CC1 (library stock concentration (final ~1000-fold dilution): 10 mM),NF-kB SEAP reporter activity,RAW-Dual [1]; agonist: LPS (TLR4) 0.1 ug/mL,1.87
same,NF-kB SEAP reporter activity,RAW-Dual [1]; [4],0.247
same,NF-kB SEAP reporter activity,RAW-Dual [1]; [5],1.02
same,NF-kB SEAP reporter activity,RAW-Dual [1]; [6],0.72
COc1cc2c(cc1OC)CC(=O)N(CCCN(C)CC1Cc3cc(OC)c(OC)cc31)CC2.Cl (centres undefined) (library stock concentration (final ~1000-fold dilution): 10 mM),NF-kB SEAP reporter activity,RAW-Dual [1]; agonist: LPS (TLR4) 0.1 ug/mL,1.3
same,NF-kB SEAP reporter activity,RAW-Dual [1]; [4],0.895
same,NF-kB SEAP reporter activity,RAW-Dual [1]; [5],0.867
same,NF-kB SEAP reporter activity,RAW-Dual [1]; [6],1.1
O=C(CCNC(=O)c1ccc(OC(F)(F)F)cc1)NC1CCCc2ccccc21 (centres undefined) (library stock concentration (final ~1000-fold dilution): 10 mM),NF-kB SEAP reporter activity,RAW-Dual [1]; agonist: LPS (TLR4) 0.1 ug/mL,0.767
same,NF-kB SEAP reporter activity,RAW-Dual [1]; [4],1.33
same,NF-kB SEAP reporter activity,RAW-Dual [1]; [5],0.519
same,NF-kB SEAP reporter activity,RAW-Dual [1]; [6],0.68
O=C(CCNC(=O)c1ccc(OC(F)(F)F)cc1)NC1CCCc2ccccc21 (centres undefined),NF-kB SEAP reporter activity,RAW-Dual [2]; [7],1.66
same,NF-kB SEAP reporter activity,RAW-Dual [2]; [8],1.13
CCOC(=O)NC1CCC2C(C1)CC1C(=O)OC(C)C1C2/C=C/c1ccc(-c2cccc(F)c2)cn1 (centres undefined) (library stock concentration (final ~1000-fold dilution): 10 mM),NF-kB SEAP reporter activity,RAW-Dual [1]; agonist: LPS (TLR4) 0.1 ug/mL,0.824
same,NF-kB SEAP reporter activity,RAW-Dual [1]; [4],0.243
same,NF-kB SEAP reporter activity,RAW-Dual [1]; [5],0.212
same,NF-kB SEAP reporter activity,RAW-Dual [1]; [6],0.158
NC(=O)N1CCC(CC(=O)N2CCC(C3c4ncc(Br)cc4CCc4cc(Cl)cc(Br)c43)CC2)CC1 (centres undefined),NF-kB SEAP reporter activity,"RAW-Dual [2]; cytotoxicity flag (confluency mask): cytotoxic (confluency <70% of control), agonist: Imiquimod (TLR7) […]",0.614
same,NF-kB SEAP reporter activity,"RAW-Dual [2]; cytotoxicity flag (confluency mask): cytotoxic (confluency <70% of control), agonist: MPLA (TLR4) […]",0.603
NC(=O)N1CCC(CC(=O)N2CCC(C3c4ncc(Br)cc4CCc4cc(Cl)cc(Br)c43)CC2)CC1 (centres undefined) (library stock concentration (final ~1000-fold dilution): 10 mM),NF-kB SEAP reporter activity,RAW-Dual [3]; agonist: LPS (TLR4) 0.1 ug/mL,0.422
same,NF-kB SEAP reporter activity,RAW-Dual [3]; [4],0.347
same,NF-kB SEAP reporter activity,RAW-Dual [3]; [5],0.171
same,NF-kB SEAP reporter activity,RAW-Dual [3]; [6],0.223
Nc1ccccc1NC(=O)c1cnccn1,NF-kB SEAP reporter activity,RAW-Dual [2]; [7],0.997
same,NF-kB SEAP reporter activity,RAW-Dual [2]; [8],1.12
O=C(Nc1ccc(O)cc1)c1ccccc1O,NF-kB SEAP reporter activity,RAW-Dual [2]; [7],1.68
same,NF-kB SEAP reporter activity,RAW-Dual [2]; [8],1.24
CC(=O)Nc1ccc(C(=O)Nc2ccccc2N)cc1,NF-kB SEAP reporter activity,RAW-Dual [2]; [7],2.21
same,NF-kB SEAP reporter activity,RAW-Dual [2]; [8],1.74
O=C(Nc1ccc(O)cc1)c1ccccc1O (library stock concentration (final ~1000-fold dilution): 10 mM),NF-kB SEAP reporter activity,RAW-Dual [1]; agonist: LPS (TLR4) 0.1 ug/mL,1.17
same,NF-kB SEAP reporter activity,RAW-Dual [1]; [4],1.93
same,NF-kB SEAP reporter activity,RAW-Dual [1]; [5],0.921
same,NF-kB SEAP reporter activity,RAW-Dual [1]; [6],1.04
CC(=O)Nc1ccc(C(=O)Nc2ccccc2N)cc1 (library stock concentration (final ~1000-fold dilution): 10 mM),NF-kB SEAP reporter activity,RAW-Dual [1]; agonist: LPS (TLR4) 0.1 ug/mL,2.28
same,NF-kB SEAP reporter activity,RAW-Dual [1]; [4],2.86
same,NF-kB SEAP reporter activity,RAW-Dual [1]; [5],0.724
same,NF-kB SEAP reporter activity,RAW-Dual [1]; [6],0.832
Nc1ccccc1NC(=O)c1cnccn1 (library stock concentration (final ~1000-fold dilution): 10 mM),NF-kB SEAP reporter activity,RAW-Dual [1]; agonist: LPS (TLR4) 0.1 ug/mL,1.4
same,NF-kB SEAP reporter activity,RAW-Dual [1]; [4],1.16
same,NF-kB SEAP reporter activity,RAW-Dual [1]; [5],0.443
same,NF-kB SEAP reporter activity,RAW-Dual [1]; [6],0.532
